In the supplement of paper PMC8728848:
Only a selection was taken, and the strongest signals are over-represented in it overall.

Tests used:
Assay in all cases: glycan array binding signal (z-score within array); higher = stronger binding
Conditions in all cases: glycan notation: IUPAC condensed, linker removed
[1] = biological target: Fuc(a1-2)Gal(b1-3)GlcNAc(b1-3)[Gal(b1-4)[Fuc(a1-3)]GlcNAc(b1-6)]Gal(b1-4)Glc
Procedure, shortened: (§1)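 Glycan array binding is given as a within-array Z-score, which can be read as non-binding when negative. The arrays, 3228 of them, came from the Consortium for Functional Glycomics database and were retained only where the protein sequence was available. Z-scores were averaged across arrays of the same protein sequence at different concentrations or buffers and across linkers.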

[2] = biological target: Fuc(a1-2)Gal6S(b1-4)GlcNAc
Procedure, shortened: as §1

Fuc(a1-2)[Gal(a1-3)]Gal = biological target: Fuc(a1-2)[Gal(a1-3)]Gal
Procedure, shortened: as §1

[3] = biological target: Fuc(a1-2)[Gal(a1-3)]Gal(b1-3)GlcNAc
Procedure, shortened: as §1

[4] = biological target: Fuc(a1-3)[Gal(b1-4)]GlcNAc(b1-2)Man(a1-3)[Fuc(a1-3)[Gal(b1-4)]GlcNAc(b1-2)Man(a1-6)]Man(b1-4)GlcNAc(b1-4)GlcNAc
Procedure, shortened: as §1

[5] = biological target: Fuc(a1-3)[Gal(b1-4)]GlcNAc(b1-3)Gal(b1-3)[Fuc(a1-4)]GlcNAc
Procedure, shortened: as §1

Gal(b1-2)Gal = biological target: Gal(b1-2)Gal
Procedure, shortened: as §1

[6] = biological target: Gal(b1-4)GlcNAc(b1-2)Man(a1-6)[Man(a1-3)]Man(b1-4)GlcNAc(b1-4)GlcNAc
Procedure, shortened: as §1

[7] = biological target: Gal(b1-4)GlcNAc(b1-3)Gal(b1-4)Glc
Procedure, shortened: as §1

Gal3S(b1-4)GlcNAc = biological target: Gal3S(b1-4)GlcNAc
Procedure, shortened: as §1

Gal3S6S(b1-4)GlcNAc = biological target: Gal3S6S(b1-4)GlcNAc
Procedure, shortened: as §1

GalNAc(a1-3)Gal = biological target: GalNAc(a1-3)Gal
Procedure, shortened: as §1

[8] = biological target: GlcNAc(a1-4)Gal(b1-4)GalNAc
Procedure, shortened: as §1

[9] = biological target: GlcNAc(a1-4)Gal(b1-4)GlcNAc(b1-3)Gal(b1-4)[Fuc(a1-3)]GlcNAc(b1-3)Gal(b1-4)[Fuc(a1-3)]GlcNAc
Procedure, shortened: as §1

[10] = biological target: GlcNAc(b1-3)Gal(b1-4)GlcNAc
Procedure, shortened: as §1

GlcNAc(b1-3)Man = biological target: GlcNAc(b1-3)Man
Procedure, shortened: as §1

[11] = biological target: Man(a1-2)Man(a1-2)Man(a1-6)[Man(a1-3)]Man
Procedure, shortened: as §1

Man(a1-2)Man(a1-3)Man = biological target: Man(a1-2)Man(a1-3)Man
Procedure, shortened: as §1

[12] = biological target: Neu5Ac(a2-3)Gal(b1-3)GalNAc6S
Procedure, shortened: as §1

[13] = biological target: Neu5Ac(a2-3)Gal(b1-4)GlcNAc(b1-3)Gal(b1-4)GlcNAc(b1-3)Gal(b1-4)GlcNAc
Procedure, shortened: as §1

[14] = biological target: Neu5Ac(a2-6)GlcNAc(b1-4)GlcNAc(b1-4)GlcNAc
Procedure, shortened: as §1

[15] = biological target: Neu5Ac9Ac(a2-3)Gal(b1-4)GlcNAc
Procedure, shortened: as §1

[16] = biological target: Neu5Gc(a2-3)Gal(b1-3)GlcNAc
Procedure, shortened: as §1

B1: DETC sTCR (Mus musculus) (protein)
chain: LDVYLEPVAKTFTVVAGDPASFYCTVTGGDMKNYHMSWYKKNGTNALFLVYKLNSNSTDGGKSNLKGKINISKNQFILDIQKATMKDAGTYYCGSDIGGSSWDTRQMFFGTGIELFVEPKSQPPAKPSVFIMKNGTNVACLVKDFYPKEVTISLRSSKKIVEFDPAIVISPSGKYSAVKLGQYGDSNSVTCSVQHNSETVHSTDFEPYANSFNNEKLPEPENDTQISEPCSSADLVPRGSTTAPSAQLKKKLQALKKKNAQLKWKLQALKKKLAQHHHHHHDSWISQDQLSFTRRPNKTVHISCKLSGVPLHNTIVHWYQLKEGEPLRRIFYGSVKTYKQDKSHSRLEIDEKDDGTFYLIINNVVTSDEATYYCACWDSSGFHKVFAEGTKLIVIPSDKRLDADISPKPTIFLPSVAETNLHKTGTYLCLLEKFFPDVIRVYWKEKDGNTILDSQEGDTLKTNDTYMKFSWLTVPERAMGKEHRCIVKHENNKGGADQEIFFPSIKKVAVSTKPTTCSSADLVPRGSTTAPSAQLEKELQALEKENAQLEWELQALEKELAQLNDIFEAQKIEW
glycan array binding signal (z-score) [1]: -0.448 | glycan array binding signal (z-score) [2]: 2.96 | glycan array binding signal (z-score) (Fuc(a1-2)[Gal(a1-3)]Gal): 0.343 | glycan array binding signal (z-score) [3]: -0.572 | glycan array binding signal (z-score) [4]: -0.52 | glycan array binding signal (z-score) [5]: -0.531 | glycan array binding signal (z-score) (Gal(b1-2)Gal): -0.101 | glycan array binding signal (z-score) [6]: 6.38 | glycan array binding signal (z-score) [7]: -0.495 | glycan array binding signal (z-score) (Gal3S(b1-4)GlcNAc): 2.74 | glycan array binding signal (z-score) (Gal3S6S(b1-4)GlcNAc): -0.25 | glycan array binding signal (z-score) (GalNAc(a1-3)Gal): -0.71 | glycan array binding signal (z-score) [8]: 3.96 | glycan array binding signal (z-score) [9]: 5.91 | glycan array binding signal (z-score) [10]: -0.215 | glycan array binding signal (z-score) (GlcNAc(b1-3)Man): -0.035 | glycan array binding signal (z-score) [11]: 0.993 | glycan array binding signal (z-score) (Man(a1-2)Man(a1-3)Man): -0.043 | glycan array binding signal (z-score) [12]: 1.09 | glycan array binding signal (z-score) [13]: -0.518 | glycan array binding signal (z-score) [14]: 5.83 | glycan array binding signal (z-score) [15]: 0.262 | glycan array binding signal (z-score) [16]: -0.599
